High-throughput results as filed in PubChem.
Sampled rows, rich in hits. Any-hit rate of the full collection: about 0.9%.
SRC3 TRFRET art: TR-FRET detection interference compounds, artefact control for PPARgamma SRC-3 recruitment agonists, biochemical, TR-FRET ratio; TR-FRET ratio at 8 µM; TR-FRET artefact counter-screen, PPARgamma/SRC-3 format; active compounds read high; 99,000 tested, 0.39% active
TR-FRET SRC-2 ct: TR-FRET signal artefacts, primary screen, artefact control for PPARgamma SRC-2 agonist project, biochemical. TR-FRET artefact counter-screen; active compounds read high. TR-FRET ratio at 8 µM. 200,000 tested, 0.4% active. AID 1049, 2008
PPARg SRC-2 ag: agonists of PPARg-SRC-2 recruitment, primary screen, biochemical, HTS; 200,000 tested, 0.34% active; PPARgamma LBD-SRC-2 recruitment; activation, % at 8 µM; AID 1032, 2008; in the data active = activation above about 22%;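 also: 0% = vehicle and 100% = reference agonist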
SRC1 TRFRET art: TR-FRET detection interference compounds, primary screen, artefact control for PPARgamma SRC-1 recruitment agonists, biochemical, TR-FRET emission ratio | TR-FRET detection artefact counter-screen; active compounds read high | TR-FRET ratio at 8 µM | 99,000 tested, 0.34% active; in the data active = TR-FRET ratio above about 2300
PPARg SRC-1 ag: PPARgamma agonists recruiting SRC-1 coactivator, primary screen, biochemical. Peroxisome proliferator-activated receptor gamma (Homo sapiens), P37231. PPARgamma-SRC-1 coactivator recruitment biochemical assay. activation, % at 8 µM. 200,000 tested, 0.41% active; in the data active = activation above about 19%;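 also: 0% = DMSO and 100% = reference agonist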
PPARg SRC-3 ag: PPARgamma agonists recruiting SRC-3 coactivator, primary screen, biochemical; biochemical PPARgamma/SRC-3 coactivator recruitment assay; activation, % at 8 µM; 200,000 tested, 0.26% active; in the data active = activation above about 23%;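 also: 0% = DMSO and 100% = reference agonist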
PPARg SRC2 ag: agonists of PPARgamma SRC-2 coactivator recruitment, confirmation, biochemical, HTS | activation, % at 8 µM | shares compounds with PPARg SRC-3 ag | biochemical SRC-2 recruitment by PPARgamma | 790 tested, 52% active | AID 1297, 2008; in the data active = activation above about 22%;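 also: 0% = vehicle alone and 100% = reference agonist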
PPARg SRC1 ag: PPARgamma agonists recruiting SRC-1 coactivator, confirmation, biochemical; shares compounds with PPARg SRC-3 ag; PPARgamma–SRC-1 coactivator recruitment biochemical assay; 790 tested, 43% active; activation, % at 8 µM; in the data active = activation above about 20%;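 also: 0% = vehicle wells and 100% = reference agonist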
PPARg SRC3 ag: PPARgamma-driven SRC-3 coactivator recruitment agonists, confirmation, biochemical | shares compounds with PPARg SRC-3 ag | biochemical PPARgamma-SRC-3 coactivator recruitment, agonist mode | activation, % at 8 µM | 790 tested, 29% active | AID 1301, 2008; in the data active = activation above about 24%;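 also: 0% = vehicle wells and 100% = reference agonist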
Starred values were filed as active, the others as inactive; · = no result given. Rule as the data show it, unless noted: active = TR-FRET ratio above about 2000; inactive = the rest.

SMILES	SRC3 TRFRET art	TR-FRET SRC-2 ct	PPARg SRC-2 ag	SRC1 TRFRET art	PPARg SRC-1 ag	PPARg SRC-3 ag	PPARg SRC2 ag	PPARg SRC1 ag	PPARg SRC3 ag
COc1cc(N=Nc2c(C)n(C)n(-c3ccccc3)c2=O)ccc1N	1714	1662	22	1943	28*	11	2	2	3
CN(C)c1ccc(/C=C/c2cc[n+](C)cc2)cc1	·	1364	4	·	9	8	·	·	·
O=C(O)CCCn1cc(NC(=O)COc2cc(F)ccc2[N+](=O)[O-])cn1	1817	1491	3	1584	1	-4	·	·	·
CCC1=NN2C(=N)/C(=C\c3cccn3-c3cccc(Cl)c3)C(=O)N=C2S1	1603	1702	6	1886	12	28*	7	10	13
CCOC(=O)C1=C(C)OC(N)=C(C#N)C1c1cc2cc(C)ccc2nc1N1CCCCC1 (stereo not drawn)	·	2305*	40*	·	38*	62*	62*	44*	42*
CCSc1nnc(NC(=O)C(NC(=O)c2ccc(Cl)cc2)C(C)C)s1 (stereo not drawn)	1375	1470	1	1754	-5	-1	·	·	·
CC1CCN(CCNC(=S)Nc2ccc(Cl)cc2)CC1	1397	1546	-3	1823	8	1	·	·	·
O=C(CCNC(=O)c1ccco1)Nc1ccccc1N1CCOCC1	1784	1497	-5	1835	5	1	·	·	·
CC(=O)C1=C(O)C(=O)N(c2nccs2)C1c1ccccc1 (stereo not drawn)	·	1601	27*	·	10	16	22*	16	13
CC(c1ccon1)N(C)Cc1cn(Cc2ccccc2)nc1-c1ccc2c(c1)OCO2 (stereo not drawn)	1368	1513	-8	1560	5	-5	·	·	·
CCN(CC)S(=O)(=O)c1ccc(NC(=O)c2cc(-c3cccs3)nc3ccccc23)cc1	1556	1711	-2	1867	2	4	·	·	·
COc1ccc(NC(=O)/C=C/c2cc(Br)ccc2OC)cc1	·	1651	-3	·	0	0	·	·	·
Cc1ccc(OCCn2cc(/C=C3\C(=O)NN(c4ccccc4)C3=O)c3ccccc32)cc1	1493	1700	1	1900	-2	-4	·	·	·
CCOc1ccc(-n2ccnc2SCC(=O)Nc2cc(C)on2)cc1	1592	1669	-6	1661	-6	3	·	·	·
COc1ccc(-c2nnc(SCC(=O)c3[nH]c(C)c(C(C)=O)c3C)o2)cc1	·	1621	9	·	19*	0	4	1	3
Cc1nnc(SCC(=O)c2ccc(Cl)cc2)n(N)c1=O	1588	1625	17	1817	8	4	·	·	·
Cn1c(N=Nc2ccc(N3CCOCC3)cc2)[n+](C)c2ccccc21	2227*	2551*	53*	2668*	43*	39*	22	18	17
Brc1ccc(-c2nc3ccccc3s2)s1	·	3008*	63*	·	71*	93*	89*	66*	59*
COc1ccc(NS(=O)(=O)c2c(F)cc(F)c(Cl)c2F)cc1S(=O)(=O)N1CCCCC1	1390	1533	6	1720	2	-2	·	·	·
CCOCc1nnc(NC(=O)c2cc(OC)c(OC)c(OC)c2)s1	1632	1397	0	1597	-5	1	·	·	·
COc1cc(C(=O)NCc2ccc3c(c2)OCO3)ccc1OCc1c(C)noc1C	·	1774	25*	·	5	20	-1	0	-2
Cc1ccc(S(=O)(=O)NCCC(=O)Nc2ccc(C)cc2C(=O)c2ccccc2)cc1	1554	1507	-1	1730	-1	0	·	·	·
O=C(CSc1ccccc1)Nc1ccc(C(=O)Nc2ccc(O)cc2)cc1	1821	1725	37*	1849	26*	18	30*	22*	18
Cc1nc(SCc2nc3ccccc3[nH]2)c2oc3ccccc3c2n1	·	1383	3	·	3	-10	·	·	·
Cn1cccc1/C=C1\Cc2ccccc2C1=O	1490	1747	24*	2340*	19	14	0	-2	0
O=C(OCCN=C1NS(=O)(=O)c2ccccc21)C1CC(=O)N(c2ccc3ccccc3c2)C1 (stereo not drawn)	·	1523	2	·	3	6	·	·	·
Cc1ccc2nc(N3C(=O)C(O)=C(C(=O)c4cc5ccccc5o4)C3c3cccs3)sc2c1 (stereo not drawn)	·	1932	14	·	30*	30*	7	2	2
Cc1cc(C)cc(CSCC(=O)N/N=C/c2ccc(OCC(=O)NCc3ccco3)cc2)c1	·	1568	11	·	8	25*	2	0	1
CCOCCCNC(=O)Cn1cc2c(n1)CCCCC2	·	1438	6	·	-4	6	·	·	·
